Laboratory results: PubChem BioAssay (NCI)
Compounds without any hit were thinned out: in the full panel of roughly 83,000, 20% have a hit.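 Testing used 96-well plates and a 48-hour single-concentration exposure. Example: -40 means 40% of the starting cells died.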 Active and inactive are the calls of the source. The calls were made as follows: active = growth percent below 10; inactive = the rest.

Columns and labels:
Assay in all cases: NCI-60 one-dose screen, 48 h (100 = growth as untreated, 0 = no growth, -100 = all killed)
Details in all cases: 10 µM unless noted
[1] = system: SR leukemia
[2] = system: RPMI-8226 leukemia
[3] = system: OVCAR-8 ovarian
[4] = system: OVCAR-5 ovarian
[5] = system: OVCAR-4 ovarian
[6] = system: SK-OV-3 ovarian
[7] = system: IGROV1 ovarian
[8] = system: OVCAR-3 ovarian
[9] = system: HS 578T breast
[10] = system: NCI/ADR-RES ovarian
[11] = system: T-47D breast
[12] = system: BT-549 breast
[13] = system: MDA-MB-435 melanoma
[14] = system: SW-620 colon
[15] = system: MCF7 breast
[16] = system: HCC-2998 colon
[17] = system: KM12 colon
[18] = system: HCT-116 colon

Measured: growth

CS(=O)(=O)c1cccc(Nc2ncc3cc(-c4ccccc4Cl)ccc3n2)c1
inactive: [3] 11.3% | [4] 32.2% | [5] 39% | [8] 22.1% | [11] 11.1% | [12] 10.3% | [14] 15.7% | [15] 21.4% | [16] 33.3% | [17] 21.5%
active: [1] 0.145% | [2] 1.72% | [6] -2.26% | [7] 4.09% | [9] 3.45% | [10] -1.15% | [13] -28.3%

COc1cc2c(cc1-c1c(C)noc1C)ncc1nc(C3CCOCC3)n(C3CCC(OC(F)F)CC3)c12 (stereo unspecified)
inactive: [1] 36.4% | [2] 18% | [3] 69.1% | [4] 71% | [5] 48.8% | [6] 17.3% | [7] 55.7% | [8] 44.7% | [9] 54.9% | [10] 53.7% | [11] 11.3% | [12] 77.1% | [13] 48.9% | [15] 18.5% | [18] 66.1% | [16] 56.5% | [17] 44.3%

CCCC1Cc2cc(-n3nc(C)c4c3CC(C)(C)CC4=O)cc(NC3CCC(O)CC3)c2C(=O)N1 (stereo unspecified)
inactive: [1] 29.5% | [2] 51% | [3] 40.3% | [4] 58.8% | [5] 62.5% | [6] 17.1% | [7] 24.7% | [8] 52.6% | [9] 59.1% | [10] 47% | [11] 46.9% | [12] 68.4% | [13] 26.8% | [15] 36.5% | [18] 15.4% | [16] 34.2% | [17] 15.5%

CO[C@H]1/C=C/O[C@@]2(C)Oc3c(C)c(O)c4c(O)c(c5c(nc6cc(C)ccn65)c4c3C2=O)NC(=O)/C(C)=C\C=C\[C@H](C)[C@H](O)[C@@H](C)C(O)[C@@H](C)[C@H](OC(C)=O)[C@@H]1C (stereo partly specified)
active: [11] -5.36%
inactive: [1] 99.3% | [2] 104% | [3] 98.3% | [4] 113% | [5] 100% | [6] 31.9% | [7] 97% | [8] 104% | [9] 72% | [10] 104% | [12] 97.4% | [13] 104% | [14] 114% | [15] 103% | [17] 108%

C=CCOC(=O)C1=C(C)N(CC)C(=O)N(CC)C1c1c(Cl)n(C)c2ccccc12 (stereo unspecified)
inactive: [1] 90.5% | [2] 59.7% | [3] 88% | [4] 89.1% | [5] 88.5% | [6] 103% | [7] 90.9% | [8] 90% | [9] 89.2% | [10] 84.2% | [11] 87.6% | [12] 89.9% | [13] 89.1% | [15] 79% | [16] 78% | [17] 68.6%

N#C/C(=C/C=C/c1ccccc1)S(=O)c1ccccc1 (stereo unspecified)
active: [1] 3.12% | [2] -8.55% | [4] -55.4% | [7] 1.27% | [8] -82.2% | [11] -20.1% | [12] -77.9% | [13] -29.8% | [14] -40.4% | [15] -40.2% | [16] -88.9% | [17] -42.4%
inactive: [3] 14.1% | [5] 18.6% | [6] 32.3% | [9] 15.8% | [10] 11.9%

COc1ccc(-c2ccc(-c3ccc(C(=N)N)nc3)s2)cc1
inactive: [6] 89.2% | [10] 25.5% | [12] 84%
active: [1] 0.29% | [2] -41.1% | [3] -17.4% | [4] -73.1% | [5] -79.7% | [7] -84.3% | [8] -87.1% | [9] -47.5% | [11] -31.1% | [13] -95.8% | [14] -65.7% | [15] -65.5% | [17] -73.7%

Oc1ccc(Cc2ccc(O)c3ncccc23)c2cccnc12
active: [1] 9.74% | [2] 8.21% | [6] -17.2% | [7] 7.8% | [11] -3.14% | [15] 3.18%
inactive: [3] 12.6% | [4] 21.6% | [5] 14.2% | [8] 14.1% | [9] 36.6% | [10] 20.2% | [12] 29.4% | [13] 12.6% | [18] 15.2% | [16] 19.2% | [17] 15.8%

COc1cc(C2CC(c3cccc(Nc4ccncc4)c3)=Nc3c(N)ncnc3N2)cc(OC)c1OC (stereo unspecified)
inactive: [1] 30.1% | [2] 71.8% | [3] 93.6% | [4] 111% | [5] 84.1% | [6] 88.3% | [7] 95.8% | [8] 88.9% | [9] 95% | [10] 96.7% | [11] 62.2% | [12] 113% | [13] 69.7% | [14] 90.6% | [15] 57.6% | [16] 95.4% | [17] 69%

O=C(CSc1nnc(-c2cc(-c3ccc(Cl)cc3)nc3ccccc23)n1-c1ccccc1)Nc1ccc(Cl)cc1
inactive: [1] 78.6% | [2] 102% | [3] 98.3% | [4] 102% | [5] 108% | [6] 94.6% | [7] 97.8% | [8] 106% | [9] 109% | [10] 99.4% | [11] 96.5% | [12] 110% | [13] 102% | [15] 88.3% | [18] 86.3% | [16] 111% | [17] 102%

O=C1/C(=C/c2ccc(-c3ccc(Cl)cc3)o2)SC(=S)N1CCc1ccc(O)cc1
inactive: [1] 24.5% | [2] 55.5% | [3] 16.4% | [4] 75.2% | [5] 25.6% | [6] 44.8% | [7] 31.8% | [8] 24.1% | [9] 36.6% | [10] 77.3% | [11] 43.9% | [12] 64.6% | [13] 19.7% | [14] 26.6% | [15] 77.9% | [16] 89.6% | [17] 22.9%

CCOC(=O)/C=C1\S/C(=N\Nc2cc(=O)[nH]c3ccc(OC)cc23)N(c2ccccc2)C1=O
inactive: [1] 50.4% | [2] 87.2% | [3] 98.7% | [4] 106% | [5] 82.7% | [6] 104% | [7] 92.2% | [8] 95.8% | [9] 103% | [10] 104% | [11] 73.6% | [12] 99.6% | [13] 97% | [15] 69.4% | [18] 93.9% | [16] 115% | [17] 91.8%

Cc1c2cnccc2c(C)c2c1c1cc(C(=O)O)ccc1n2C
active: [2] -1.59% | [3] 5.83% | [4] 9.91% | [5] -4.45% | [6] -4.58% | [7] 0.419% | [8] 0.0817% | [9] 8.93% | [10] 3.03% | [11] -10.2% | [12] -1.22% | [13] 5.58% | [14] 7.21% | [15] 1.28% | [16] 4.89% | [17] 5.47%
inactive: [1] 18.6%

O=[N+]([O-])c1ccc(N/N=C\c2cc(Cl)ccc2O)nc1
inactive: [1] 10.6% | [2] 40.8% | [3] 32.9% | [4] 88.8% | [5] 36.1% | [6] 46.6% | [7] 30.4% | [8] 48.5% | [9] 64.2% | [10] 17.4% | [11] 25.4% | [12] 42.4% | [13] 48.7% | [14] 32.4% | [15] 16% | [16] 42% | [17] 29%

COc1ccc(C(c2cc(OC)c(OC)c(OC)c2)n2cncn2)cc1O (stereo unspecified)
inactive: [2] 20.7% | [3] 13.4% | [4] 73% | [5] 72.1% | [6] 20.3% | [7] 49.2% | [9] 31.3% | [11] 35% | [12] 11.3% | [15] 17.9% | [16] 25.3% | [17] 21.8%
active: [1] 7.03% | [8] 1.74% | [10] 1.8% | [13] -46.2% | [18] 7.25%

COc1cc2cc(Oc3ccc(NC(=O)Nc4ccc(Cl)c(Cl)c4)cc3)c(C)nc2cc1OCCN1CCCCC1
active: [1] -3.12% | [5] -16.5%
inactive: [2] 79.1% | [3] 32.1% | [4] 137% | [6] 119% | [7] 93.4% | [8] 105% | [9] 108% | [10] 99.5% | [11] 85.9% | [12] 88.1% | [13] 74.2% | [15] 55.9% | [18] 91.3% | [16] 104% | [17] 63.3%

COc1ccc(C2=C/C(=C\c3ccccc3O)C(=O)N2Cc2ccccc2)cc1
active: [13] -4.21%
inactive: [1] 45.2% | [2] 63% | [3] 70.9% | [4] 111% | [5] 92.6% | [6] 73.8% | [7] 77.5% | [8] 92.9% | [9] 74.8% | [10] 79.9% | [11] 68.9% | [12] 70.4% | [15] 62.8% | [18] 72.5% | [16] 107% | [17] 70.3%
